Bioassay records from PubChem BioAssay.
ERK AVP inh – inhibitors of vasopressin-stimulated ERK signaling pathway. actives 0.99% (n = 72,000). Potency, µM (highest dose often 57.5 µM), without a hit: at the top dose activity, negative = inhibition, most hits filed as inhibitors. HEK293-V1b, vasopressin-stimulated pERK AlphaScreen; also: % is scaled to controls: 0 for no effect and ±100 for the full control effect; nearly all actives have a fitted effect of over 55% in size
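Phosphorylated ERK1/2 detected via AlphaScreen bead proximity in lysates of V1b-expressing HEK293 cells given 25 nM vasopressin for 5 min after 30 min compound exposure (37 °C). AC50 from Hill equation; basal DMSO 0%, vasopressin 100%.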
HEK293 cAMP ctrl – raises cAMP in parental HEK293 cells, TSHR agonist counter-screen; AID 938; Potency, µM (series often up to 57.1 µM), for the others: at the highest dose activation, actives largely listed as activators; parental HEK293 CNG cAMP sensor, membrane potential fluorescence; actives 2.5% (n = 73,000); also: % of control where 0% means no effect; nearly all actives have a fitted effect of over 55% in size
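Counterscreen for endogenous-receptor signalling: CNG-channel HEK 293 cells report cAMP rise by membrane depolarization. After 60 min dye equilibration with 100 uM RO 20-1724, compounds incubated 30 min before bottom-read fluorescence at 590 nm.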
IkB sig inh – inhibitors of IkB signaling in ABC-DLBCL cells | Potency, µM (doses to about 57.1 µM), without a hit: top-dose IkBa stabilization activation | ABC-DLBCL IkBa-CBG/CBR dual luciferase ratio, 4 h; response scale: scaled: untreated 0%, proteasome inhibitor 100% | actives 0.04% (n = 110,000); active = well fitted curve in the direction sought with a large enough effect in the signal ratio, not every such curve was filed as active; inconclusive = small, poorly fitted or top-dose-only effect, or a change in a side signal; the % refers to the signal ratio;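 also: the direction sought is a rising ratio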
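Luminescence ratio of IκBα-fused green versus native red beetle luciferase in OCI-Ly3 cells, 4 h post-doxycycline with compound; red signal alone, scaled from basal (0%) to zero light (-100%), flagged nonspecific or cytotoxic effects.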
CRE-bla Fsk – modulators of forskolin-stimulated CRE signaling in CHO cells. CHO CRE-bla reporter (cAMP response element driving beta-lactamase), forskolin EC10, beta-lactamase ratio. actives 2.5% (n = 71,000). Potency, µM (doses to about 38.2 µM), for the others: at the top dose activity change, negative = inhibition, actives largely listed as activators. AID 662; active = well fitted activation curve with a large enough effect in the signal ratio, with a control signal flat, not every such curve was filed as active; inconclusive = small, poorly fitted or top-dose-only effect, or effect the other way, or a change in a side signal; the % refers to the signal ratio; also: % of control where 0% means no effect
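The 460nm/530nm emission ratio after CCF4 loading defined %Activity, from which AC50 values were obtained. CRE-bla CHO cells received compound dilution series together with an EC10 level of NKH 477 for 3 hours at 37 degrees Celsius.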
TSHR agonist – activates the human thyroid stimulating hormone receptor. P16473. HEK293-CNG-TSHR cells (CNG channel as cAMP sensor), membrane potential dye, cAMP. Potency, µM (top dose mostly 57.1 µM), without a hit: top-dose activation, actives largely listed as activators. actives 0.48% (n = 73,000). AID 926; active = well fitted activation curve with a large enough effect in the main read-out, with a control signal flat, not every such curve was filed as active; inconclusive = small, poorly fitted or top-dose-only effect, or a change in a side signal; inactive = no such curve, though single readings can be large or run the other way; % of control where 0% means no effect;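 also: the control signal comes from parental cells without the receptor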
Target sequence (P16473 whole entry, looked up): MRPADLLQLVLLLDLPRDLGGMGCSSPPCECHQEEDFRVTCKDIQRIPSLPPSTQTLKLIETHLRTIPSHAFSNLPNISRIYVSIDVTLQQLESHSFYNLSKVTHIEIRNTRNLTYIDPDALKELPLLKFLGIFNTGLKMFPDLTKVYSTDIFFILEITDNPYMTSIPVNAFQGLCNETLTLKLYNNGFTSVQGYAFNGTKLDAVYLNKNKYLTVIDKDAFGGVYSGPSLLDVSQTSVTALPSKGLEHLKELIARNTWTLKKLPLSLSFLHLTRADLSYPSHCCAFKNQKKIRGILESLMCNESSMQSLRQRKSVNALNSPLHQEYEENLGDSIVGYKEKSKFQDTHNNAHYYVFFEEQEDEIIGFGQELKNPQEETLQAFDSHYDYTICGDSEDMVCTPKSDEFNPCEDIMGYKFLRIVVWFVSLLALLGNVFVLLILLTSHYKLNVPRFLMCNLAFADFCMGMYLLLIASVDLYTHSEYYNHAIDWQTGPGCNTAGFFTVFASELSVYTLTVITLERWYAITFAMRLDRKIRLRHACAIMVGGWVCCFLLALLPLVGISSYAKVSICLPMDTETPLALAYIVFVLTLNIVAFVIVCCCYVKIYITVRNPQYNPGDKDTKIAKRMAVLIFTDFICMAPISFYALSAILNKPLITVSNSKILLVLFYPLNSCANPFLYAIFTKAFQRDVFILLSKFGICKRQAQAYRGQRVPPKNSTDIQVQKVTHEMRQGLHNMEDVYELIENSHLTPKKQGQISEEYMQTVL
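cAMP rise detected as CNG-channel membrane depolarization by fluorescent dye (emission 590 nm), 30 min after compound, following 60 min dye loading containing 100 uM RO 20-1724 at room temperature. Cells: TSHR/CNG HEK 293, with parental CNG HEK 293 as control.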
Starred values were filed as active, the others as inactive; [ ] = another dose, or the depositor's remark. Only some compounds are listed: those with a hit (about 3.6% of all), similar ones and a draw of the others. Unless noted, calls follow the shape of the dose curve; as a rule, active = well fitted curve in the direction sought with a large enough effect; inconclusive = small, poorly fitted or top-dose-only effect, or another doubt; inactive = no such curve, though single readings can be large; an effect the other way counts as inactive or inconclusive. Potency is read from the fitted curve at half-maximal effect.

O=C(CSc1nnc(-c2ccco2)n1Cc1ccccc1)OC1CCCCC1 was read as ERK AVP inh -22%, HEK293 cAMP ctrl 4µM*, IkB sig inh 4%, CRE-bla Fsk inconclusive and TSHR agonist inconclusive.
CSc1nnc2c(n1)OC(c1ccc(C(=O)O)cc1)N(C(C)=O)c1ccccc1-2 (stereo unspecified) was read as ERK AVP inh -2%, HEK293 cAMP ctrl 0%, IkB sig inh -1%, CRE-bla Fsk -5% and TSHR agonist -12%.
For CN(C)CCNC(=O)c1cc2c(=O)n(C)c3ccccc3c2n1C the results were ERK AVP inh 2%, HEK293 cAMP ctrl 9%, IkB sig inh 4%, CRE-bla Fsk inconclusive and TSHR agonist 16%.
O=C(c1ccco1)N1CCN(c2ncnc3c2[nH]c2ccc(Br)cc23)CC1 was read as ERK AVP inh inconclusive, HEK293 cAMP ctrl -14%, IkB sig inh inconclusive, CRE-bla Fsk 0.25µM* and TSHR agonist -8%.
Screening COc1ccc(CNC(=O)CSc2nnnn2-c2ccccc2)cc1 returned ERK AVP inh inconclusive, HEK293 cAMP ctrl 20%, IkB sig inh 2%, CRE-bla Fsk -4% and TSHR agonist 19%.
`CCCCOc1ncnc2c1[nH]c1ccccc12` gave ERK AVP inh inconclusive, HEK293 cAMP ctrl inconclusive, IkB sig inh 2%, CRE-bla Fsk 26% and TSHR agonist inconclusive.
For O=C(c1cc2c(s1)-c1ccccc1OC2)N1CCN(c2ccccn2)CC1 the results were ERK AVP inh 25µM*, HEK293 cAMP ctrl inconclusive, IkB sig inh inconclusive, CRE-bla Fsk inconclusive and TSHR agonist inconclusive.
For COC(=O)c1cc(COc2ccc3oc(C)c(C(=O)OC)c3c2)c(C)o1 the results were ERK AVP inh -9%, HEK293 cAMP ctrl 16µM*, IkB sig inh inconclusive, CRE-bla Fsk 5µM* and TSHR agonist inconclusive.
`CCN1C(C)=C(C(=O)OC)C(c2ccccc2)N2C(=O)[C@](O)(C(=O)OC)C(c3ccccc3)C(C(=O)c3ccccc3)=C12` (stereo partly specified) gave ERK AVP inh -4%[11.5 µM], HEK293 cAMP ctrl 4µM* and TSHR agonist inconclusive.
CCSc1nnc(NC(=O)c2cc(=O)c3cc(C)ccc3o2)s1 was read as IkB sig inh 0%.
Screening CCC(c1nnnn1C1CCCC1)N1CCN(c2ccccc2F)CC1 (stereo unspecified) returned ERK AVP inh -10%, HEK293 cAMP ctrl inconclusive, IkB sig inh 1%, CRE-bla Fsk 3% and TSHR agonist inconclusive.
`Nc1nonc1-c1nc2ccccc2n1CC(=O)NC1CCCC1` gave ERK AVP inh 3%, HEK293 cAMP ctrl 6.3µM*, IkB sig inh 5%, CRE-bla Fsk inconclusive and TSHR agonist inconclusive.
For COc1ncc2nc(-c3cccs3)c(=O)n(C)c2n1 the results were ERK AVP inh -14%, HEK293 cAMP ctrl 10%, IkB sig inh -3%[11.4 µM], CRE-bla Fsk 3.2µM* and TSHR agonist -8%.
`Cc1nc2ccccn2c1-c1nnco1` gave ERK AVP inh -12%, HEK293 cAMP ctrl 1%, IkB sig inh 0%, CRE-bla Fsk inconclusive and TSHR agonist 0%.
For CCc1ccc(C2=C(C)C(N3CCC(C(=O)NCCc4ccco4)CC3)=NS2(=O)=O)cc1 the results were IkB sig inh -1%.
CC(C)CCn1c(N)c(S(=O)(=O)c2cccs2)c2nc3ccccc3nc21 was read as ERK AVP inh -17%, HEK293 cAMP ctrl 13%, IkB sig inh inconclusive, CRE-bla Fsk inconclusive and TSHR agonist 13µM*.
For Cc1ccc(S(=O)(=O)NCCC(=O)OCn2nnc3ccccc3c2=O)cc1 the results were ERK AVP inh -9%, HEK293 cAMP ctrl 0%, IkB sig inh 0%, CRE-bla Fsk -10% and TSHR agonist 7%.
Screening CC[C@@]1(O)CC2CN(CCc3c([nH]c4ccccc34)[C@](C(=O)OC)(c3cc4c(cc3OC)N(C)C3[C@@](O)(C(=O)OC)C(OC(C)=O)[C@]5(CC)C=CCN6CC[C@@]43C65)C2)C1 (stereo partly specified) returned ERK AVP inh 12%.
